From PubChem BioAssay (EPA / NIEHS)
The source made the active and inactive calls. How the source made its calls: active means hit-call score of the fitted dose curve at least 0.9, where 1 is the maximum; inactive means score below 0.9.

What was measured:
[1] = read-out: Macrophage colony-stimulating factor (MCSF), CSF1 (gene 1435); assay: BSK_hDFCGF_MCSF: BioMAP Diversity Plus: hDFCGF Assay for Macrophage colony-stimulating factor (MCSF) Biomarker Activity (AID 2283060); conditions: primary human foreskin fibroblasts; actives raise or lower the signal
How it was run: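 M-CSF levels, determined by ELISA, are taken at 24 h after dosing human skin fibroblasts. Responses in either direction are fitted with DMSO serving as the baseline.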

[2] = BSK_hDFCGF_SRB: Viability Assessment in the BioMAP Diversity Plus: hDFCGF Assay (AID 2283061); conditions: primary human foreskin fibroblasts;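 further: cells exposed to compound for 24 h before the read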
How it was run: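 Cells were dosed with test chemical, cultured 24 h, fixed with 10% TCA, then stained with 0.1% SRB and read at 560 nm. The fibroblasts were human foreskin primary cells, and DMSO served as baseline.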

[3] = read-out: TIMP metallopeptidase inhibitor 1 (TIMP1), TIMP1 (gene 7076); assay: BSK_hDFCGF_TIMP1: BioMAP Diversity Plus: hDFCGF Assay for TIMP metallopeptidase inhibitor 1 (TIMP1) Biomarker Activity (AID 2283062); conditions: primary human foreskin fibroblasts; actives raise or lower the signal
How it was run: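 Fibroblasts from human foreskin are treated with test chemical and harvested at 24 h. TIMP-1 is quantified by ELISA, and gain or loss of signal is scored against DMSO.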

[4] = read-out: Monokine induced gamma interferon (MIG), CXCL9 (gene 4283); assay: BSK_hDFCGF_MIG: BioMAP Diversity Plus: hDFCGF Assay for Monokine induced gamma interferon (MIG) Biomarker Activity (AID 2283063); conditions: primary human foreskin fibroblasts; actives raise or lower the signal
How it was run: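 MIG signal, determined by ELISA, reflects 24 h chemical exposure of human skin primary fibroblasts. DMSO serves as negative control and baseline.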

[5] = read-out: Vascular cell adhesion molecule 1 (VCAM1), VCAM1 (gene 7412); assay: BSK_hDFCGF_VCAM1: BioMAP Diversity Plus: hDFCGF Assay for Vascular cell adhesion molecule 1 (VCAM1) Biomarker Activity (AID 2283065); conditions: primary human foreskin fibroblasts; actives raise or lower the signal
How it was run: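 Cells are dosed, cultured for 24 h, then VCAM-1 is quantified by ELISA; signal increases and decreases are both fitted relative to DMSO.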

[6] = read-out: Plasminogen activator inhibitor-1 (PAI1), SERPINE1 (gene 5054); assay: BSK_hDFCGF_PAI1: BioMAP Diversity Plus: hDFCGF Assay for Plasminogen activator inhibitor-1 (PAI1) Biomarker Activity (AID 2283066); conditions: primary human foreskin fibroblasts; actives raise or lower the signal
How it was run: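 Human foreskin fibroblasts in the hDFCGF system were dosed with compound for 24 h; PAI-1 was quantified by ELISA. Bidirectional curve fitting used DMSO as negative control and baseline.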

[7] = read-out: Intercellular Adhesion Molecule 1 (ICAM1), ICAM1 (gene 3383); assay: BSK_KF3CT_ICAM1: BioMAP Diversity Plus: KF3CT Assay for Intercellular Adhesion Molecule 1 (ICAM1) Biomarker Activity (AID 2283067); conditions: primary human keratinocytes with fibroblasts; actives raise or lower the signal
How it was run: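 Dose the keratinocyte/fibroblast co-culture, wait 24 h, measure ICAM-1 by ELISA, then fit increases or decreases against DMSO. Cytotoxicity is checked in parallel cultures by SRB total-protein staining.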

[8] = read-out: Interferon-gamma inducible Protein 10 (IP10), CXCL10 (gene 3627); assay: BSK_KF3CT_IP10: BioMAP Diversity Plus: KF3CT Assay for Interferon-gamma inducible Protein 10 (IP10) Biomarker Activity (AID 2283068); conditions: primary human keratinocytes with fibroblasts; actives raise or lower the signal
How it was run: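 KF3CT co-culture (keratinocytes + foreskin fibroblasts), 24 h compound, IP-10 by ELISA; bidirectional fit vs DMSO baseline.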

[9] = BSK_KF3CT_SRB: Viability Assessment in the BioMAP Diversity Plus: KF3CT Assay (AID 2283069); conditions: primary human keratinocytes with fibroblasts;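 further: fitted for both signal gain and loss against DMSO baseline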
How it was run: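 Human keratinocyte and foreskin fibroblast co-culture exposed to chemical for 24 h. Total protein measured in parallel cultures by 0.1% sulforhodamine B staining after 10% TCA fixation, read at 560 nm; bidirectional fit relative to DMSO.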

[10] = read-out: Interleukin-1 alpha (IL1a), IL1A (gene 3552); assay: BSK_KF3CT_IL1a: BioMAP Diversity Plus: KF3CT Assay for Interleukin-1 alpha (IL1a) Biomarker Activity (AID 2283070); conditions: primary human keratinocytes with fibroblasts; actives raise or lower the signal
How it was run: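 Primary human keratinocyte plus foreskin fibroblast co-culture, dosed and measured at 24 h in 96-well plates. IL-1a level quantified by ELISA; bidirectional fit relative to DMSO.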

[11] = read-out: TIMP metallopeptidase inhibitor 2 (TIMP2), TIMP2 (gene 7077); assay: BSK_KF3CT_TIMP2: BioMAP Diversity Plus: KF3CT Assay for TIMP metallopeptidase inhibitor 2 (TIMP2) Biomarker Activity (AID 2283071); conditions: primary human keratinocytes with fibroblasts; actives raise or lower the signal
How it was run: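 Human primary keratinocyte/foreskin fibroblast co-culture dosed with chemical and sampled at 24 h. TIMP-2 levels quantified by ELISA; bidirectional fitting against DMSO negative control as baseline.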

[12] = read-out: Transforming growth factor beta 1 (TGFb1), TGFB1 (gene 7040); assay: BSK_KF3CT_TGFb1: BioMAP Diversity Plus: KF3CT Assay for Transforming growth factor beta 1 (TGFb1) Biomarker Activity (AID 2283072); conditions: primary human keratinocytes with fibroblasts; actives raise or lower the signal
How it was run: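 Human keratinocyte plus foreskin fibroblast primary co-culture, dosed with chemical for 24 h. TGF-b1 quantified by ELISA. Activity fitted bidirectionally against DMSO negative control as baseline.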

[13] = read-out: C-C motif chemokine 2 (Homo sapiens) (UniProt P13500); assay: BSK_KF3CT_MCP1: BioMAP Diversity Plus: KF3CT Assay for Monocyte Chemoattractant Protein 1 (MCP1/CCL2) Biomarker Activity (AID 2283073); conditions: primary human keratinocytes with fibroblasts; actives raise or lower the signal
How it was run: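 Keratinocytes and foreskin fibroblasts were co-cultured, dosed with chemical, and sampled 24 h later. MCP-1 was quantified by ELISA, and the endpoint was analyzed with bidirectional fitting using DMSO as negative control.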

[14] = read-out: Matrix Metallopeptidase 9 (MMP9), MMP9 (gene 4318); assay: BSK_KF3CT_MMP9: BioMAP Diversity Plus: KF3CT Assay for Matrix Metallopeptidase 9 (MMP9) Biomarker Activity (AID 2283074); conditions: primary human keratinocytes with fibroblasts; actives raise or lower the signal
How it was run: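 Human keratinocyte and foreskin fibroblast co-culture exposed to chemicals for 24 h; MMP9 biomarker measured by ELISA, bidirectional fitting relative to DMSO; cytotoxicity tracked by SRB total protein staining in parallel cultures.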

[15] = read-out: urokinase plasminogen activator (uPA), PLAU (gene 5328); assay: BSK_KF3CT_uPA: BioMAP Diversity Plus: KF3CT Assay for urokinase plasminogen activator (uPA) Biomarker Activity (AID 2283075); conditions: primary human keratinocytes with fibroblasts; actives raise or lower the signal
How it was run: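 Primary human keratinocyte/foreskin fibroblast co-culture exposed to chemical; uPA measured by ELISA at 24 h. Bidirectional fit versus DMSO, with parallel SRB total-protein staining for cytotoxicity.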

CD40, CD40 (gene 958) = assay: BSK_LPS_CD40: BioMAP Diversity Plus: LPS Assay for CD40 Biomarker Activity (AID 2283076); conditions: primary human HUVEC with PBMC; actives raise or lower the signal
How it was run: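 CD40 signal, measured by ELISA, is fitted in both directions relative to DMSO vehicle. The system is an LPS-driven human vascular primary co-culture of endothelial cells and PBMC, sampled 24 h after compound addition.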

[16] = read-out: Interleukin-8 (IL8), CXCL8 (gene 3576); assay: BSK_LPS_IL8: BioMAP Diversity Plus: LPS Assay for Interleukin-8 (IL8) Biomarker Activity (AID 2283078); conditions: primary human HUVEC with PBMC; actives raise or lower the signal
How it was run: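 Endothelial cells and PBMC from human donors are co-cultured, treated with chemicals and LPS, then assayed for IL-8 by ELISA after 24 h. Parallel SRB staining (0.1% SRB after 10% TCA fixation, 560 nm) flags cytotoxicity.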

[17] = BSK_LPS_SRB: Viability Assessment in the BioMAP Diversity Plus: LPS Assay (AID 2283079); conditions: primary human HUVEC with PBMC;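 further: total protein by sulforhodamine B absorbance as a cytotoxicity measure; measured one day after compound addition; fitted in both directions against DMSO so loss or gain of signal counts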
How it was run: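 Overt cytotoxicity was gauged by sulforhodamine B total-protein staining in a primary human vascular endothelial and mononuclear cell co-culture 24 h post-dosing. Activity was fitted in both directions relative to DMSO.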

[18] = read-out: Matrix Metallopeptidase 1 (MMP1), MMP1 (gene 4312); assay: BSK_hDFCGF_MMP1: BioMAP Diversity Plus: hDFCGF Assay for Matrix Metallopeptidase 1 (MMP1) Biomarker Activity (AID 2283064); conditions: primary human foreskin fibroblasts; actives raise or lower the signal
How it was run: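 Primary human foreskin fibroblasts exposed to chemicals for 24 h; MMP1 measured by ELISA. Cytotoxicity tracked by SRB staining in parallel cultures; bidirectional fit relative to DMSO.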

[19] = read-out: E-selectin (Homo sapiens) (UniProt P16581); assay: BSK_LPS_Eselectin: BioMAP Diversity Plus: LPS Assay for Eselectin Biomarker Activity (AID 2283077); conditions: primary human HUVEC with PBMC; actives raise or lower the signal
How it was run: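 Signal of E-selectin, detected by ELISA, served as the endpoint; cells were umbilical vein endothelium with PBMC, read 24 h after treatment. DMSO defined baseline, and both increases and decreases were fitted.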

Measured: AC50

Sequence of E-selectin (Homo sapiens) (P16581 whole entry, looked up): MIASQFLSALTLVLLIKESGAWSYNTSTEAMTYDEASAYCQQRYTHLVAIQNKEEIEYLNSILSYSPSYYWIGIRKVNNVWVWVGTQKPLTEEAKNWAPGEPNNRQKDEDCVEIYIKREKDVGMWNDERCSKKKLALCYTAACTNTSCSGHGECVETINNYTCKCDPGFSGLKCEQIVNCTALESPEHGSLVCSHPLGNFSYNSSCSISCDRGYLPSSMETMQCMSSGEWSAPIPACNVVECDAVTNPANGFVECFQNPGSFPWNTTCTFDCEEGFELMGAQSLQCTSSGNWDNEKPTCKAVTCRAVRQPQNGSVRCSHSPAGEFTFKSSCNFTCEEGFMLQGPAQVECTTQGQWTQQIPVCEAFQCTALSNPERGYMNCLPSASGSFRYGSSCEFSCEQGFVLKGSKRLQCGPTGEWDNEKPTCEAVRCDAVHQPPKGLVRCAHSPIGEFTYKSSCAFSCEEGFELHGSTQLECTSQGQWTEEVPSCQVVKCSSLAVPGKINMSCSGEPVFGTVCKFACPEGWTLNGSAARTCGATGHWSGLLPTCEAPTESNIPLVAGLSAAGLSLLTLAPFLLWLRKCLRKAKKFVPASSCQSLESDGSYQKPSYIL

CCCCc1ccccc1
not listed: [18] | [19]
inactive: all other assays above

ClC(Cl)c1ccccc1
not listed: [8] | [11] | [19]
inactive: all other assays above

Cc1ccc(N)cc1N
not listed: [18] | [19]
inactive: all other assays above

CCOP(=S)(OCC)SCn1nnc2ccccc2c1=O
active: [1] 20 µM
not listed: [8]
inactive: all other assays above

FC(F)(F)C(F)(C(F)(F)F)C(F)(F)C(F)(F)CC1CO1 (stereo unspecified)
not listed: [12] | [18] | [19]
inactive: all other assays above

Nc1ccc(Cl)cc1
not listed: [18]
inactive: all other assays above

Cc1cccc(N)c1
not listed: [13] | [18]
inactive: all other assays above
